# From the supplement of paper PMC6522484
# ± gives the standard deviation of the averaged measurements.
# Tests used:
# DLD1 [1] = experiment: cell viability (CellTiter-Glo) relative to plate median (fraction of plate median); higher = more viable cells; settings: 5 µM; treatment time 24 h; reporter: 7TFP
# In short: (§1)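 Colorectal cancer lines with stably integrated lentiviral TCF/Wnt firefly luciferase reporters received library compounds at a final 5 µM, 24 h after seeding into 384-well plates, for a 24 h exposure. Reported figures are plate-median-normalised firefly luciferase or CellTiterGlo luminescence per well. They average two independent replicates.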
# HCT116 = experiment: as above; settings: 5 µM; treatment time 24 h; reporter: TCF4/Wnt
# In short: as §1
# SW480 [2] = experiment: as above; settings: 5 µM; treatment time 24 h; reporter: 7TFP
# In short: as §1
# DLD1 [3] = experiment: TCF/Wnt firefly luciferase reporter signal relative to plate median (fraction of plate median); higher = higher Wnt reporter signal; settings: 5 µM; treatment time 24 h; reporter: 7TFP
# In short: as §1
# SW480 [4] = experiment: as above; settings: 5 µM; treatment time 24 h; reporter: 7TFP
# In short: as §1
compound,measurement,setting,value
C=CC(C)(O)CCC1C(=C)CC(OC(C)=O)C2C(C)(C)CCCC12C (stereo not given),cell viability,DLD1 [1],0.929 ± 0.03
same,cell viability,HCT116,0.908 ± 0.041
same,cell viability,SW480 [2],0.971 ± 0.033
same,TCF/Wnt firefly luciferase reporter signal,DLD1 [3],0.798 ± 0.013
same,TCF/Wnt firefly luciferase reporter signal,SW480 [4],0.87 ± 0.17
NCCCC(O)(P(=O)(O)O)P(=O)(O)O,cell viability,DLD1 [1],0.98 ± 0.028
same,cell viability,HCT116,0.974 ± 0.12
same,cell viability,SW480 [2],0.963 ± 0.0042
same,TCF/Wnt firefly luciferase reporter signal,DLD1 [3],0.974 ± 0.12
same,TCF/Wnt firefly luciferase reporter signal,SW480 [4],1.02 ± 0.03
CN1C(C(=O)Nc2ccccn2)=C(O)c2sccc2S1(=O)=O,cell viability,DLD1 [1],0.932 ± 0.03
same,cell viability,HCT116,0.893 ± 0.011
same,cell viability,SW480 [2],0.9585 ± 0.00071
same,TCF/Wnt firefly luciferase reporter signal,DLD1 [3],0.978 ± 0.073
same,TCF/Wnt firefly luciferase reporter signal,SW480 [4],1.09 ± 0.014
O=C(O)C1=CC(=C(c2ccc(O)c(C(=O)O)c2)c2ccc(O)c(C(=O)O)c2)C=CC1=O,cell viability,DLD1 [1],1.03 ± 0.14
same,cell viability,HCT116,1.03 ± 0.028
same,cell viability,SW480 [2],1.06 ± 0.05
same,TCF/Wnt firefly luciferase reporter signal,DLD1 [3],0.996 ± 0.09
same,TCF/Wnt firefly luciferase reporter signal,SW480 [4],1.01 ± 0.049
COc1cc(/C=C/C(=O)N2CCC=CC2=O)cc(OC)c1OC,cell viability,DLD1 [1],0.939 ± 0.037
same,cell viability,HCT116,0.717 ± 0.099
same,cell viability,SW480 [2],1.11 ± 0.042
same,TCF/Wnt firefly luciferase reporter signal,DLD1 [3],0.704 ± 0.14
same,TCF/Wnt firefly luciferase reporter signal,SW480 [4],0.773 ± 0.095
CCOC(=O)c1ccc(N)cc1,cell viability,DLD1 [1],1 ± 0.05
same,cell viability,HCT116,0.903 ± 0.076
same,cell viability,SW480 [2],1.005 ± 0.0071
same,TCF/Wnt firefly luciferase reporter signal,DLD1 [3],0.9395 ± 0.0092
same,TCF/Wnt firefly luciferase reporter signal,SW480 [4],0.897 ± 0.09
O=C(Cn1ccnc1[N+](=O)[O-])NCCO,cell viability,DLD1 [1],0.992 ± 0.04
same,cell viability,HCT116,0.989 ± 0.1
same,cell viability,SW480 [2],0.9935 ± 0.0092
same,TCF/Wnt firefly luciferase reporter signal,DLD1 [3],1.09 ± 0.17
same,TCF/Wnt firefly luciferase reporter signal,SW480 [4],1.02 ± 0.038
COc1cc2c(cc1OC)[C@@H]1Cc3ccc(OC)c(OC)c3CN1CC2,cell viability,DLD1 [1],0.97 ± 0.085
same,cell viability,HCT116,0.941 ± 0.038
same,cell viability,SW480 [2],0.9275 ± 0.0035
same,TCF/Wnt firefly luciferase reporter signal,DLD1 [3],1.17 ± 0.18
same,TCF/Wnt firefly luciferase reporter signal,SW480 [4],1.03 ± 0.028
Cc1onc(-c2ccccc2)c1-c1ccc(S(N)(=O)=O)cc1,cell viability,DLD1 [1],0.844 ± 0.058
same,cell viability,HCT116,1.02 ± 0.03
same,cell viability,SW480 [2],1.05 ± 0.1
same,TCF/Wnt firefly luciferase reporter signal,DLD1 [3],0.91 ± 0.044
same,TCF/Wnt firefly luciferase reporter signal,SW480 [4],0.956 ± 0.17
O=C(O)c1ccc2c(c1)OCO2,cell viability,DLD1 [1],0.927 ± 0.12
same,cell viability,HCT116,1.09 ± 0.078
same,cell viability,SW480 [2],0.948 ± 0.033
same,TCF/Wnt firefly luciferase reporter signal,DLD1 [3],0.927 ± 0.022
same,TCF/Wnt firefly luciferase reporter signal,SW480 [4],0.866 ± 0.12
CCOC(N)=O,cell viability,DLD1 [1],1.01 ± 0.021
same,cell viability,HCT116,1.04 ± 0.16
same,cell viability,SW480 [2],0.949 ± 0.018
same,TCF/Wnt firefly luciferase reporter signal,DLD1 [3],1.035 ± 0.0071
same,TCF/Wnt firefly luciferase reporter signal,SW480 [4],0.982 ± 0.054
O=C(Cc1cccs1)N[C@@H]1C(=O)N2C(C(=O)[O-])=C(C[n+]3ccccc3)CS[C@H]12,cell viability,DLD1 [1],0.979 ± 0.073
same,cell viability,HCT116,0.944 ± 0.057
same,cell viability,SW480 [2],1.01
same,TCF/Wnt firefly luciferase reporter signal,DLD1 [3],0.9975 ± 0.0035
same,TCF/Wnt firefly luciferase reporter signal,SW480 [4],0.889 ± 0.0057
CC/C(=C(\c1ccccc1)c1ccc(OCCN(C)C)cc1)c1ccccc1,cell viability,DLD1 [1],1.08 ± 0.05
same,cell viability,HCT116,1.04 ± 0.064
same,cell viability,SW480 [2],1.05 ± 0.021
same,TCF/Wnt firefly luciferase reporter signal,DLD1 [3],0.872 ± 0.15
same,TCF/Wnt firefly luciferase reporter signal,SW480 [4],0.859 ± 0.14
O=c1cc(CO)occ1O,cell viability,DLD1 [1],1.02 ± 0.057
same,cell viability,HCT116,1.13 ± 0.099
same,cell viability,SW480 [2],0.932 ± 0.011
same,TCF/Wnt firefly luciferase reporter signal,DLD1 [3],0.952 ± 0.069
same,TCF/Wnt firefly luciferase reporter signal,SW480 [4],1.04 ± 0.083
O=c1oc2ccccc2cc1O,cell viability,DLD1 [1],0.992 ± 0.04
same,cell viability,HCT116,0.955 ± 0.013
same,cell viability,SW480 [2],1.03 ± 0.021
same,TCF/Wnt firefly luciferase reporter signal,DLD1 [3],0.765 ± 0.016
same,TCF/Wnt firefly luciferase reporter signal,SW480 [4],0.911 ± 0.14
COc1cc(-c2oc3cc(O)ccc3c(=O)c2O)ccc1O,cell viability,DLD1 [1],1.03 ± 0.014
same,cell viability,HCT116,1.12 ± 0.078
same,cell viability,SW480 [2],1.055 ± 0.0071
same,TCF/Wnt firefly luciferase reporter signal,DLD1 [3],1 ± 0.098
same,TCF/Wnt firefly luciferase reporter signal,SW480 [4],1.07 ± 0.035
O=C(O)CCCC[C@@H]1CCSS1 (racemic),cell viability,DLD1 [1],1.06 ± 0.071
same,cell viability,HCT116,1.01
same,cell viability,SW480 [2],0.986 ± 0.035
same,TCF/Wnt firefly luciferase reporter signal,DLD1 [3],0.856 ± 0.032
same,TCF/Wnt firefly luciferase reporter signal,SW480 [4],0.96 ± 0.023
O=C(CCCCC(=O)Nc1c(I)cc(I)c(C(=O)O)c1I)Nc1c(I)cc(I)c(C(=O)O)c1I,cell viability,DLD1 [1],1.05
same,cell viability,HCT116,1.08 ± 0.16
same,cell viability,SW480 [2],1.01 ± 0.03
same,TCF/Wnt firefly luciferase reporter signal,DLD1 [3],1.05 ± 0.028
same,TCF/Wnt firefly luciferase reporter signal,SW480 [4],1.06 ± 0.021
CCCCN1CCCCC1C(=O)Nc1c(C)cccc1C (stereo not given),cell viability,DLD1 [1],1.02 ± 0.055
same,cell viability,HCT116,0.949 ± 0.071
same,cell viability,SW480 [2],1.06 ± 0.042
same,TCF/Wnt firefly luciferase reporter signal,DLD1 [3],0.901 ± 0.081
same,TCF/Wnt firefly luciferase reporter signal,SW480 [4],0.887 ± 0.047
CCC(=O)O[C@H]1CC[C@H]2[C@@H]3CCc4cc(O)ccc4[C@H]3CC[C@]12C,cell viability,DLD1 [1],1.01 ± 0.023
same,cell viability,HCT116,1 ± 0.16
same,cell viability,SW480 [2],1.02 ± 0.014
same,TCF/Wnt firefly luciferase reporter signal,DLD1 [3],0.888 ± 0.11
same,TCF/Wnt firefly luciferase reporter signal,SW480 [4],0.994 ± 0.052
COc1ccc(/C=C/C(=O)c2cc(O)ccc2O)cc1,cell viability,DLD1 [1],0.979 ± 0.044
same,cell viability,HCT116,0.959 ± 0.073
same,cell viability,SW480 [2],0.98 ± 0.029
same,TCF/Wnt firefly luciferase reporter signal,DLD1 [3],1.18 ± 0.014
same,TCF/Wnt firefly luciferase reporter signal,SW480 [4],1.05 ± 0.17
CCn1cc(C(=O)O)c(=O)c2cc(F)c(N3CCNCC3)cc21,cell viability,DLD1 [1],0.944 ± 0.061
same,cell viability,HCT116,0.98 ± 0.18
same,cell viability,SW480 [2],0.926 ± 0.0014
same,TCF/Wnt firefly luciferase reporter signal,DLD1 [3],1.19 ± 0.042
same,TCF/Wnt firefly luciferase reporter signal,SW480 [4],1.07 ± 0.071
NC1(C(=O)O)CC1,cell viability,DLD1 [1],0.997 ± 0.061
same,cell viability,HCT116,0.9665 ± 0.0021
same,cell viability,SW480 [2],0.9795 ± 0.0064
same,TCF/Wnt firefly luciferase reporter signal,DLD1 [3],0.885 ± 0.045
same,TCF/Wnt firefly luciferase reporter signal,SW480 [4],0.919 ± 0.059
COc1ccc2cc1Oc1ccc(cc1)C[C@H]1c3cc(c(OC)cc3CCN1C)Oc1c(OC)c(OC)cc3c1[C@H](C2)N(C)CC3,cell viability,DLD1 [1],1.04 ± 0.13
same,cell viability,HCT116,0.897 ± 0.15
same,cell viability,SW480 [2],1.215 ± 0.0071
same,TCF/Wnt firefly luciferase reporter signal,DLD1 [3],0.948 ± 0.025
same,TCF/Wnt firefly luciferase reporter signal,SW480 [4],0.889 ± 0.071
COc1ccc2c(=O)c(CC(=O)O)coc2c1,cell viability,DLD1 [1],0.968 ± 0.059
same,cell viability,HCT116,0.984 ± 0.08
same,cell viability,SW480 [2],0.968 ± 0.012
same,TCF/Wnt firefly luciferase reporter signal,DLD1 [3],1 ± 0.021
same,TCF/Wnt firefly luciferase reporter signal,SW480 [4],0.985 ± 0.092
COc1ccc2oc3ccccc3c(=O)c2c1,cell viability,DLD1 [1],1.075 ± 0.0071
same,cell viability,HCT116,1.05 ± 0.078
same,cell viability,SW480 [2],1.09 ± 0.05
same,TCF/Wnt firefly luciferase reporter signal,DLD1 [3],1.15 ± 0.13
same,TCF/Wnt firefly luciferase reporter signal,SW480 [4],1.1 ± 0.078
CO[C@@]1(NC(=O)Cc2cccs2)C(=O)N2C(C(=O)O)=C(COC(N)=O)CS[C@@H]21,cell viability,DLD1 [1],1.06 ± 0.078
same,cell viability,HCT116,1.08 ± 0.2
same,cell viability,SW480 [2],0.968 ± 0.023
same,TCF/Wnt firefly luciferase reporter signal,DLD1 [3],1.07 ± 0.11
same,TCF/Wnt firefly luciferase reporter signal,SW480 [4],0.887 ± 0.021
COc1c2c(cc3occ(-c4ccc5c(c4)OCO5)c(=O)c13)OC(C)(C)C=C2,cell viability,DLD1 [1],0.973 ± 0.067
same,cell viability,HCT116,0.951 ± 0.11
same,cell viability,SW480 [2],0.9305 ± 0.005
same,TCF/Wnt firefly luciferase reporter signal,DLD1 [3],0.799 ± 0.37
same,TCF/Wnt firefly luciferase reporter signal,SW480 [4],0.607 ± 0.49
CC(=O)O[C@@H]1CC[C@@]2(C)C(C[C@@H](OC(C)=O)[C@@]3(C)C4=CC(=O)O[C@@H](c5ccoc5)[C@]4(C)CCC23)C1(C)C (stereo partly drawn) [3alpha-ACETOXYDIHYDRODEOXYGEDUNIN],cell viability,DLD1 [1],1 ± 0.021
same,cell viability,HCT116,1.04 ± 0.11
same,cell viability,SW480 [2],0.956 ± 0.026
same,TCF/Wnt firefly luciferase reporter signal,DLD1 [3],1.25 ± 0.22
same,TCF/Wnt firefly luciferase reporter signal,SW480 [4],1.11 ± 0.028
O=C(O)c1cn(-c2ccc(F)cc2)c2cc(N3CCNCC3)c(F)cc2c1=O,cell viability,DLD1 [1],0.906 ± 0.012
same,cell viability,HCT116,0.949 ± 0.029
same,cell viability,SW480 [2],0.998 ± 0.046
same,TCF/Wnt firefly luciferase reporter signal,DLD1 [3],1.08 ± 0.11
same,TCF/Wnt firefly luciferase reporter signal,SW480 [4],1.06 ± 0.1
